Measured values: PubChem BioAssay AID1851 (National Center for Advancing Translational Sciences (NCATS), 2009)
The campaign covered roughly 16,000 compounds. About 5,700 (36%) were called active. Roughly 24% stayed inconclusive and do not appear here. Calls come from the whole dose curve; as a rule, active = well fitted curve in the direction sought with a large enough effect; inconclusive = small, poorly fitted or top-dose-only effect, or effect the other way; inactive = no such curve, though single readings can be large or run the other way. This is one part of the list.

biological target: Cytochrome P450 1A2 (Homo sapiens) (UniProt P05177); experiment: Cytochrome panel assay with activity outcomes; settings: recombinant CYP, pro-luciferin dealkylation, luminescence, p450-cyp1a2; series mostly up to 57.1 µM
Sequence (P05177 whole entry, looked up): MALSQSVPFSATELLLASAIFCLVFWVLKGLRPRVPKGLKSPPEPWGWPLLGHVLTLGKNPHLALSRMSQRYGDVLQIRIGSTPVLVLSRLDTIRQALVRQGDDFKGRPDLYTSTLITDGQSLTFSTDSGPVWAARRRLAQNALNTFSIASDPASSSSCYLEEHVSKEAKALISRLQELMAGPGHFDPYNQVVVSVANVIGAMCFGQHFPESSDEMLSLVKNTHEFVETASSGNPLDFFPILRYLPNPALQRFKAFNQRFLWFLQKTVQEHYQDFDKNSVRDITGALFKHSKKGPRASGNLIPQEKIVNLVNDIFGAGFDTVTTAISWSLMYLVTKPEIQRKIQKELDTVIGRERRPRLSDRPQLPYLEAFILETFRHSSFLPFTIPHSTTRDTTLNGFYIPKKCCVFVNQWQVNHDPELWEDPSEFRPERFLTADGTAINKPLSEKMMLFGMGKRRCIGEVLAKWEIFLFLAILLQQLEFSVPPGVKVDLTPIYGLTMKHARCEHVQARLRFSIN
% is set by controls: 0 for no effect and ±100 for the full control effect.

activity, negative = inhibition, inactive:
CC(C)=CCC/C(C)=C/CO/N=C1/C[C@@H](O)[C@@H](O)[C@@H]2[C@@H]3C(=O)N(C(C)(C)C)C(=O)[C@H]3CC[C@H]12 -9.03% [at 11.4 µM]
O=C(O)CCCSc1ccccc1 -11.7% [at 11.4 µM]
C#CCCCO/N=C1/C[C@@H](O)[C@@H](O)[C@@H]2[C@@H]3C(=O)N(C4CCCCC4)C(=O)[C@H]3CC[C@@H]12 1.04% [at 11.4 µM]
C[C@@](N)(/C=C\c1ccccc1)C(=O)O -17.1% [at 11.4 µM]
OCCSCc1ccccc1 -13% [at 11.4 µM]
CC(=O)OCC(=O)[C@@]1(O)CC[C@@H]2[C@H]3CCC4=CC(=O)CC[C@]4(C)[C@]3(F)[C@@H](O)C[C@@]21C -5.93% [at 25.6 µM]
Cc1c(C)c(C)c(CC2(C)CSC2)c(CC2(C)CSC2)c1C -16.1% [at 11.4 µM]
COC(=O)C/C=C\[C@@H](C)[C@@H]1C=C[C@H](OC(C)=O)[C@H](COC(C)=O)O1 -1.57% [at 11.4 µM]
CN(C)[C@H]1C(=O)C(C(=O)NCN2CCCC2)=C(O)[C@]2(O)C(=O)C3=C(O)c4c(O)cccc4[C@](C)(O)[C@H]3C[C@H]12 -17.5% [at 11.4 µM]
C[C@H]1/C=C\CC(=O)OC[C@H](C)C(=O)N2CCC[C@@H]2C(=O)OC1 7.07% [at 11.4 µM]
O=C(O)CCSCc1ccccc1 -20.7% [at 11.4 µM]
CC(C)=NOCc1cccc(-c2cc(-c3ccccc3)no2)c1 1.37% [at 11.4 µM]

AC50, inactive:
CCCCCCCCCCCCCC(=O)O[C@H](CC(=O)O)C[N+](C)(C)C
CCS(=O)(=O)N1CCC(C(=O)NCc2ccco2)CC1
O=C(Oc1ccccc1)N1CCC2(CC1)CCN(c1ccncc1)CC2
Cc1ccccc1C(=O)NN(C)c1nc2ccccc2nc1C(F)(F)F
COc1ccc(NC2=NC(=S)N(c3ccc(C)cc3)C23CCCCC3)cc1
O=C(CCNS(=O)(=O)c1ccc2c(c1)CCC(=O)N2)NCc1ccc2c(c1)OCO2
CC(C)(C)NS(=O)(=O)c1ccc(NC(=O)C(Sc2ccccc2)c2ccccc2)cc1 (configuration not stated)
COc1ccc(-c2nn(-c3ccccc3)cc2/C=N/NC(=O)c2ccc3c(c2)OCO3)cc1
CCc1nnc(NC(=O)CSc2nc(C3CCCCC3)nc3ccccc23)s1
CCc1cccc(CC)c1NC(=O)CN(CC(=O)O)CC(=O)O
C=C(CC1([C@@H](NP(=O)(c2ccccc2)c2ccccc2)[C@H]2C[C@@H]2CCN(C(=O)OCC)S(=O)(=O)c2ccc(C)cc2)CC1)c1ccccc1
N[C@@H](Cc1cc(CP(=O)(O)O)cc(-c2ccccc2Cl)c1)C(=O)O
COc1ccc(S(=O)(=O)N(CC(=O)NCC2CCCO2)c2ccc(F)cc2)cc1OC (configuration not stated)
COc1ccc(CNc2nc3nc4c(c(=O)n3[nH]2)CCC4)cc1
Cc1ccccc1C(=O)NNC(=O)c1ccoc1C
Cc1c(-n2cc(C(=O)c3cc(Cl)ccc3O)cc(C#N)c2=O)c(=O)n(-c2ccccc2)n1C

AC50, active:
O=C(COc1ccc2ccccc2c1Br)NNC(=O)Nc1ccccc1 5.62 µM
O=c1[nH]c(=O)c2nc3ccccc3nc2[nH]1 12.6 µM
CCOC(=O)CSC1=C(C#N)C(c2sccc2C)C(C(C)=O)=C(C)N1 (configuration not stated) 1.58 µM
O=c1c(-c2ccc(F)cc2)nc2cncnc2n1C1CC1 0.158 µM
CCOC(=O)c1sc(=S)n(-c2cccc(C(F)(F)F)c2)c1SC 0.562 µM
COCCCNCCCCOc1c(Cl)cc(C)cc1Br 0.562 µM
COc1ccccc1-c1nc(Nc2ccncc2)c2ccccc2n1 0.316 µM
CC(=O)c1c(C)nc(-c2ccccc2)n1O 15.8 µM
N#CCCSC(=S)[C@H]1CCCC1=N 3.16 µM
CCCCOC(=O)NS(=O)(=O)c1sc(CC(C)C)cc1-c1ccc(Cn2c(CC)nc3c(C)cc(C)nc32)cc1 31.6 µM
COc1ncc2nc(C)c(=O)n(-c3ccccc3)c2n1 5.01 µM
CC(=O)NCCNc1ncnc2ccc(-c3ccccc3C(F)(F)F)cc12 10 µM
COCC(=O)N1CCC2(CCN(Cc3ccncc3)CC2)CC1 10 µM
O=C(O)c1ccccc1C(=O)NCc1ccc(F)cc1 5.01 µM
O=C(NC(=S)Nc1cccc(Cl)c1N1CCCCC1)c1cccs1 10 µM
COc1ccc(Oc2ncc3nc(C)c(=O)n(C)c3n2)cc1 12.6 µM
Cc1cc(C)c2cc(C#N)c(NCCOC(=O)c3ccccc3C)nc2c1 1.26 µM
Cc1c(Cl)c([N+](=O)[O-])nn1Cc1ccc(C(=O)N/N=C\c2cc(Cl)ccc2O)o1 1.58 µM
O=C(CSc1nnc(CNc2ccc(F)cc2)o1)OC1CCCCC1 25.1 µM
O=C(c1ccc(C(F)(F)F)cc1)c1c[nH]c(C(=O)NCCCn2ccnc2)c1 2 µM
N#C/C(=C\c1ccc(O)c(O)c1)C(=O)Nc1ccccc1 0.501 µM
Cc1ccc(OCC(=O)Nc2ccc(Cl)cc2)c(-n2nc3ccccc3n2)c1 3.55 µM
N=C1/C(=C/c2cccs2)C(=O)N=C2SN=C(SCc3ccccc3)N12 15.8 µM
COc1cccc(-c2cc(C(F)(F)F)nc(N3CCCCC3)n2)c1 1 µM
Cn1cc(C2=C(c3ccc(Cl)cc3Cl)C(=O)NC2=O)c2ccccc21 3.16 µM
Cc1ccc(Nc2nc(-c3c(C)nc4ncccn34)cs2)cc1 3.16 µM
N=C(N)[C@H](N=Nc1ccccc1)C(N)=O 0.794 µM
Cc1c(OCC(F)(F)F)ccnc1CSc1nc2ccccc2[nH]1 3.55 µM
COc1ccc(-n2c(=O)cnc3cnc(Oc4ccccc4)nc32)cc1 15.8 µM
